Laboratory results: PubChem BioAssay AID488969 (Vanderbilt High Throughput Screening Facility, 2010)
Whole data set: some 110,000 compounds, median “z-score” near -0.1, cut for the highest 2% near 2. What follows is part of a selection rich in the highest values, with near analogues and random picks from the rest. Active and inactive are the calls of the source.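 Rule for the calls: active = z-score in the third read window above 3 or below -3; inactive = the rest.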

These compounds were tested against Metabotropic glutamate receptor 8 (Rattus norvegicus) (UniProt P70579) (assay: mGluR8 Gi/Go-coupled signaling modulation – cell-based, rat, thallium flux, HTS, primary screen (AID 488969)). Conditions: HEK293 rat mGluR8, GIRK (G protein-gated inwardly rectifying potassium channel) thallium flux, FluoZin2; at 10 µM; stronger effect = higher value; submaximal glutamate (EC20) added with thallium.
Chain of Metabotropic glutamate receptor 8 (Rattus norvegicus) (P70579 whole entry, looked up): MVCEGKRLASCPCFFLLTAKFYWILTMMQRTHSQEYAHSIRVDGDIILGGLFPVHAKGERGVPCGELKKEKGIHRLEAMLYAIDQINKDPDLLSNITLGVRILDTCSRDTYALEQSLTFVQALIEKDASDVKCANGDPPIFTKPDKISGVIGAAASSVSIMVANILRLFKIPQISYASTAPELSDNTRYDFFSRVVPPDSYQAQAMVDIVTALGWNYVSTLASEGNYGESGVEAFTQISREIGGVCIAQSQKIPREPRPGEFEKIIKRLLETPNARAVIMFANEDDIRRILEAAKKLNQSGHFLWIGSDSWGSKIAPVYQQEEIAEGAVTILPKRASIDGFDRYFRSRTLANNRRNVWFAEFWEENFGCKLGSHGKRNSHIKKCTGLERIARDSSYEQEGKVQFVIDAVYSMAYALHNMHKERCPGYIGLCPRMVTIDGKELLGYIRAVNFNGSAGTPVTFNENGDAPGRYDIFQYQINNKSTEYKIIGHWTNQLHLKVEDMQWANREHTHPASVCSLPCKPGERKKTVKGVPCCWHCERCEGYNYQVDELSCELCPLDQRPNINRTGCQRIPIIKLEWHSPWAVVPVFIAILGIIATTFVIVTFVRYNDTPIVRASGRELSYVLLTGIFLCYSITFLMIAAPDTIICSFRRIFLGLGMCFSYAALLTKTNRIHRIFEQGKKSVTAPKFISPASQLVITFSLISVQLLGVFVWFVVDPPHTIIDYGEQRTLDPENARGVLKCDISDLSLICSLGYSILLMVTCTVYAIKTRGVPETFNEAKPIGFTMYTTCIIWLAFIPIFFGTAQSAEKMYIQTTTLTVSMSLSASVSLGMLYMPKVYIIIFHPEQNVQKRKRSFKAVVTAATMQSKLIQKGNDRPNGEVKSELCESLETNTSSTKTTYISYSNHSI

Going from `C/C(=N\Nc1cc(-c2ccccc2)nc(-c2ccc(Br)cc2)n1)c1cccc(N)c1` to `COc1ccccc1C(=O)Nc1ccc(C)cc1C(=O)c1ccccc1`, the z-score falls from -0.0597 to -0.242.

Compared with `CN1CCN(C(=O)c2ccc(CS(=O)(=O)c3c(Cl)cccc3Cl)o2)CC1`, `Cc1ccc(S(=O)(=O)N2CCCCC2)cc1NC(=O)COC(=O)Cc1ccc(Cl)cc1` is lower in z-score: 0.504 for the first, -0.0868 for the second.

Going from `Nn1c(SCC(=O)Nc2ccc3c(c2)OCCO3)nnc1-c1ccccn1` to `Cc1cc(C)n2nc(C(=O)OCC(=O)Nc3ccc4c(c3)OC(F)(F)O4)nc2n1`, the z-score falls from -0.0196 to -0.0308.

Compared with `COCCN1C(=O)C(=O)/C(=C(/O)c2ccc(S(=O)(=O)N3CCOCC3)cc2)C1c1ccc(C(C)C)cc1` (centres undefined), `COc1cccc(C2c3c(oc4ccc(F)cc4c3=O)C(=O)N2CCN2CCOCC2)c1OC` (centres undefined) is lower in z-score: 0.0253 for the first, -0.574 for the second.

Going from `COc1ccc(NC(=O)CCS(=O)(=O)c2ccccc2)c(OC)c1` to `Cc1ccc2c(c1)/C(=N/OS(=O)(=O)c1ccccc1)CCS2`, the z-score falls from 0.256 to -0.0781.

Compared with `C=CCNC(=S)N/N=C/c1cn(-c2ccccc2)nc1-c1ccc(OC)cc1`, `Cc1ccc(C(=O)NC(=S)Nc2ccc(S(=O)(=O)N(C)c3ccccc3)cc2)cc1` is higher in z-score: -0.184 for the first, 0.95 for the second.

First: O=C(N/C=C\c1ccccc1)NCc1ccc(Cl)cc1
Second: O=C(Nc1ccc(S(=O)(=O)NCc2ccccc2)cc1)c1ccc(Br)o1
The z-score of the first is lower: 0.197 for the first, 0.32 for the second.

Compared with `COc1ccc(C(=O)N(Cc2ccccc2)Cc2cc3cc4c(cc3[nH]c2=O)OCCO4)cc1`, `CN(CCNC(=O)c1cc2c(=O)n(C)c3ccccc3c2n1C)Cc1ccccc1` is higher in z-score: 0.201 for the first, 2.77 for the second.

First: C=CCNc1cnn(CC(C)=O)c(=O)c1Br
Second: CC(C)(C)C(=O)CN1C(=O)C2(OCCO2)c2ccccc21
The z-score of the first is lower: -0.0909 for the first, 0.508 for the second.

Going from `C=CCn1c(CCNC(=O)c2cccs2)nnc1SCC(=O)c1ccc(Cl)cc1` to `CCCCN(CCCC)S(=O)(=O)c1ccc(NC(=O)c2cccs2)cc1`, the z-score rises from -0.334 to 0.572.

Compared with `CCOc1cc2c(cc1C(C)(C)C)NC(=O)CS2`, `Cc1cc([N+](=O)[O-])c(C(C)(C)C)cc1N` is higher in z-score: -0.538 for the first, 1.32 for the second.

Compared with `CCOC(=O)C1=C(c2ccccc2)Nc2c(c(=O)n(C)c(=O)n2C)C1c1ccc(O)c(OC)c1` (centres undefined), `COc1ccc(CCN2C(=O)C(O)=C(C(C)=O)C2c2ccccc2OC)cc1OC` (centres undefined) is lower in z-score: 0.108 for the first, -0.511 for the second.

Going from `CCOc1ccc(OCCSc2nc3ccccc3c(=O)[nH]2)cc1` to `CCCOc1ccc(CSc2nc3ccccc3[nH]2)cc1`, the z-score rises from -0.398 to 1.22.

Going from `O=C(CCSCCC(=O)NCc1ccco1)NCc1ccco1` to `COC(=O)c1ccc(OC(=O)c2ccco2)cc1`, the z-score rises from -0.212 to 0.696.

Compared with `COc1ccc(C(=O)Nn2cnnc2)cc1`, `Cc1ccc(C(=O)NC(=S)Nn2cnnc2)cc1` is lower in z-score: -0.00169 for the first, -0.262 for the second.

First: O=C(Cn1c(=O)oc2ccccc21)Nc1nnc(N2CCCCCC2)s1
Second: CCS(=O)(=O)c1nc2ccccc2n1CC(=O)N1CCCCC1
The z-score of the first is lower: -0.181 for the first, 0.849 for the second.

Going from `O=C1CSC(=Nc2ccccc2)N1` to `Cc1cccc(N=C2NC(=O)CS2)c1`, the z-score rises from -0.108 to 0.297.

Compared with `Cc1ccc(N=C2NC(=O)CS2)cc1`, `Cc1ccc(Nc2nc(C)c(CCC(C)C)c(=O)[nH]2)cc1` is lower in z-score: 2.26 for the first, 0.22 for the second.

Going from `CCc1ccc(C(C)NC(=O)c2cc(C)oc2C)cc1` (centres undefined) to `CN(C)S(=O)(=O)c1ccc(NC(=O)c2ccc(Br)o2)cc1`, the z-score rises from -0.386 to 0.638.

Going from `COc1cc(/C=N/NC(=O)c2ccc([N+](=O)[O-])cc2Cl)cc(Br)c1O` to `COc1cc(/C=C/C(=O)OCC(=O)Nc2ccc(C)c(S(=O)(=O)N3CCCCC3)c2)ccc1O`, the z-score falls from 0.0738 to -0.427.

Compared with `CCOc1ccc(CCNC(=O)CN2CCN(Cc3ccccc3F)C2=O)cc1OCC`, `CCCCN(CC)CCNC(=O)c1cc2c(=O)n(C)c3ccccc3c2n1C` is higher in z-score: 0.219 for the first, 2.85 for the second.

Going from `COc1ccc(-c2nnc(SCC(=O)N3CCCc4ccccc43)o2)cc1OC` to `Cc1cccc(NC(=O)CSc2nnc([C@@H]3CCCN3C(=O)OC(C)(C)C)o2)c1C`, the z-score rises from 0.39 to 1.54.

Going from `Nc1nc(C2CCCCC2)cs1` to `CC1(C)CC(c2csc(N)n2)CCO1` (centres undefined), the z-score rises from 0.293 to 0.945.

Compared with `CCC1(C)CC(c2csc(N)n2)CCO1` (centres undefined), `CC(C)(C)c1cnnn1-c1ccc(-c2csc(N)n2)cc1` is lower in z-score: 2.98 for the first, -0.0644 for the second.

Going from `CC1(C)CC(=O)C(C=Nc2ccccc2Sc2ccccc2)=C(O)C1` to `CC1(c2ccccc2)CC(C)(C)N2C(=O)C3(C(C#N)=C(N)Oc4cc(O)ccc43)c3cccc1c32` (centres undefined), the z-score rises from -0.747 to -0.217.

Going from `Cc1nc(Nc2ccc(F)cc2)[nH]c(=O)c1CCC(C)C` to `Cc1nc(Nc2ccccc2)[nH]c(=O)c1CCC(C)C`, the z-score rises from -0.00139 to 2.73.

Going from `Cc1nnc(SCc2ccc(F)cc2Cl)s1` to `Cc1nn(-c2ccccc2)c(Cl)c1/C=C1\SC(=S)NC1=O`, the z-score falls from -0.295 to -0.842.

First: Cc1cc(C)nc(N2CCCC(C(=O)NCCC3=CCCCC3)C2)n1 (centres undefined)
Second: Cc1cnc(C(=O)OCC(=O)Nc2ccc(C)c(S(=O)(=O)N3CCCCC3)c2)cn1
The z-score of the first is higher: 0.000737 for the first, -1 for the second.

Going from `CCCCN(CC)CCCNC(=O)c1cc2c(=O)n(C)c3ccccc3c2n1C` to `CCN(CC)CCCNC(=O)c1cc2c(=O)n(C)c3ccccc3c2n1C`, the z-score falls from 2.54 to 1.21.

Going from `CC(C)OCCCNC(=O)c1cc2c(=O)n(C)c3ccccc3c2n1C` to `COCCCNC(=O)c1cc2c(=O)n(C)c3ccccc3c2n1C`, the z-score rises from -0.527 to -0.127.

Compared with `COCCNC(=O)c1cc2c(=O)n(C)c3ccccc3c2n1C`, `CN(C)CCNC(=O)c1cc2c(=O)n(C)c3ccccc3c2n1C` is higher in z-score: -0.524 for the first, 0.703 for the second.

Compared with `CCN(CC)CCNC(=O)c1cc2c(=O)n(C)c3ccccc3c2n1C`, `CCCN(CCC)CCNC(=O)c1cc2c(=O)n(C)c3ccccc3c2n1C` is higher in z-score: 1.25 for the first, 1.86 for the second.

First: CN(C)/C=N/C(=S)Nc1ccc(Br)cc1F
Second: CCOC(=O)Nc1ccc(OC)cc1S(=O)(=O)N1CCCCC1
The z-score of the first is higher: 1.46 for the first, 0.612 for the second.

First: O=C(CCCn1c(SCC(=O)NC2CCCCC2)nc2ccccc2c1=O)NCC1CCCO1 (centres undefined)
Second: O=C(COc1ccc(S(=O)(=O)NC2CCCCC2)cc1Cl)NCc1cccnc1
The z-score of the first is higher: -0.0674 for the first, -0.567 for the second.

Going from `CN1CCN(C2=CC(=O)OC23CCCCC3)CC1` to `O=c1c2cc(N3CCOCC3)ccc2[nH]c(=S)n1CCCN1CCCC1`, the z-score falls from 0.371 to -0.171.

Going from `CCOc1ccc(N/C(=C(/C(Cl)=C(Cl)Cl)[N+](=O)[O-])n2cncn2)cc1` to `CCN(c1ccccc1)S(=O)(=O)c1ccc(NC(=S)NC(=O)c2cccs2)cc1`, the z-score rises from -0.895 to 2.75.

First: CN(C)C(=O)c1ccc(Oc2ccc(C(=O)N(C)C)cc2)cc1
Second: CC(=O)c1ccc(Oc2ccc(C(C)=O)cc2)cc1
The z-score of the first is higher: 2.6 for the first, -0.0838 for the second.

Going from `CNC(=O)c1ccc(Oc2ccc(C(=O)NC)cc2)cc1` to `O=C(Nc1ccc(NC(=S)NC(=O)c2cccs2)cc1)c1ccccc1`, the z-score falls from -0.0105 to -0.193.

Compared with `COc1cc2c(=O)n(CCCN3CCOCC3)c(=S)[nH]c2c(OC)c1OC`, `COc1cc2[nH]c(=S)n(CCCN3CCOCC3)c(=O)c2cc1OC` is lower in z-score: 2.07 for the first, 0.0597 for the second.

Compared with `COc1cc2[nH]c(=S)n(CCN3CCOCC3)c(=O)c2cc1OC`, `O=c1c2ccccc2[nH]c(=S)n1CCCN1CCOCC1` is higher in z-score: -0.262 for the first, 0.0674 for the second.

First: Cc1ccc(C(=O)COC(=O)c2n[nH]c(=O)c3ccccc23)cc1
Second: O=C(COC(=O)Cn1cnc2ccccc2c1=O)Nc1ccccc1Sc1ccc(Cl)cc1
The z-score of the first is lower: -0.454 for the first, 0.148 for the second.

Going from `COc1cc(C2C(Oc3ccccc3C)C(=O)N2Cc2ccc(F)cc2)cc(OC)c1OC` (centres undefined) to `COC(=O)C1=C(C)NC(C)=C(C(=O)OC)C1c1ccc(OC(=O)c2ccco2)cc1`, the z-score falls from -0.106 to -0.519.

First: Cc1ccc(S(=O)(=O)N2CCCCC2)cc1NC(=O)COC(=O)c1cc[n+]([O-])cc1
Second: Cc1ccc(S(=O)(=O)N2CCCCC2)cc1NC(=O)COC(=O)C1CC2C=CC1C2 (centres undefined)
The z-score of the first is lower: -0.223 for the first, 2.38 for the second.

Going from `Cc1ccc(NC(=O)COC(=O)C2CC3C=CC2C3)cc1S(=O)(=O)N1CCCCC1` (centres undefined) to `Cc1ccc(NC(=O)COC(=O)C2CC2C)c(S(=O)(=O)N2CCCCC2)c1` (centres undefined), the z-score rises from 2.02 to 2.07.

Going from `Cc1ccc(NC(=O)COC(=O)C2CCC(=O)N2)c(S(=O)(=O)N2CCOCC2)c1` (centres undefined) to `Cc1cc(NC(=O)c2cccc(S(=O)(=O)N3CCCCCC3)c2)no1`, the z-score rises from -0.196 to 0.223.

Going from `O=C(COC(=O)C1CC2C=CC1C2)Nc1ccccc1` (centres undefined) to `O=C(O)CN1C(=O)C2(OCCCO2)c2ccccc21`, the z-score rises from 0.0334 to 0.0511.

Going from `COc1cc(O)c(C(C)=O)cc1OC` to `COc1cc(CNc2nc(C)c([N+](=O)[O-])c(C)c2C#N)cc(OC)c1`, the z-score falls from 0.68 to -0.18.

Going from `CC1CC(C)(C)Nc2ccc(OC(=O)c3ccco3)cc21` (centres undefined) to `CC(C)OC(=O)C1C2C=CC3(CN(Cc4cccs4)C(=O)C13)O2` (centres undefined), the z-score falls from 2.2 to 0.0334.

First: CN(C1CCCCC1)S(=O)(=O)c1ccc(NC(=O)C2CCCCC2)cc1
Second: CN(C1CCCCC1)S(=O)(=O)c1ccc(NC(=S)NC(=O)c2cccs2)cc1
The z-score of the first is lower: -0.089 for the first, 2.93 for the second.

Compared with `O=C(NC(=S)Nc1ccc(S(=O)(=O)NC2CCCCC2)cc1)c1cccs1`, `Cc1cccc(C(=O)NC(=S)Nc2ccc(S(=O)(=O)N(C)c3ccccc3)cc2)c1` is higher in z-score: 0.16 for the first, 1.39 for the second.

With `CCOc1ccc(OCCSc2nc3ccccc3[nH]2)cc1` the z-score was 3.67 (active).
In the case of `CC(C)(C)c1ccc(C(=O)NC(=S)Nn2cnnc2)cc1`, the z-score is reported as 3.11 (active).
In the case of `CCCN(CCC)CCCNC(=O)c1cc2c(=O)n(C)c3ccccc3c2n1C`, the z-score is reported as 4 (active).
For `O=c1c2cc(F)ccc2[nH]c(=S)n1CCCN1CCOCC1`, the z-score was 3.11 (active).
With `O=C(COC(=O)C1CC2C=CC1C2)Nc1ccc2c(c1)OC(F)(F)O2` (centres undefined) the z-score was 4.04 (active).
With `CC1(c2ccccc2)CC(C)(C)N2C(=O)/C(=C3\SC(=S)NC3=O)c3cccc1c32` (centres undefined) the z-score was 5.26 (active).
For `CC(C)CC(=O)CN1C(=O)C2(OCCO2)c2ccccc21`, the z-score was 6.5 (active).
For `CCN(c1ccccc1)S(=O)(=O)c1ccc(NC(=S)NC(=O)c2ccc(Br)o2)cc1`, the z-score was 5.31 (active).
With `CN(c1ccccc1)S(=O)(=O)c1ccc(NC(=S)NC(=O)c2ccccc2)cc1` the z-score was 3.04 (active).
